From PubChem BioAssay (NCI)
“And” between values parts separate entries of the source, which are not always exact repeats. Equal values may be shown once. Compounds without any hit were thinned out: in the full panel of roughly 83,000, 20% have a hit.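 Interpretation: 100, growth as untreated; towards 0, rising growth inhibition; 0, no net growth; 0 to -100, cell death. Compounds scoring below 10 were considered active.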 The source made the active and inactive calls. Where a SMILES comes first, the peptide text is derived from it.

Assays:
Experiment in all cases: NCI-60 one-dose screen, 48 h (100 = growth as untreated, 0 = no growth, -100 = all killed)
[1] = system: SR leukemia; settings: 10 µM unless noted
[2] = system: RPMI-8226 leukemia; settings: 10 µM unless noted
[3] = system: OVCAR-8 ovarian; settings: 10 µM unless noted
[4] = system: OVCAR-5 ovarian; settings: 10 µM unless noted
[5] = system: OVCAR-4 ovarian; settings: 10 µM unless noted
[6] = system: SK-OV-3 ovarian; settings: 10 µM unless noted
[7] = system: IGROV1 ovarian; settings: 10 µM unless noted
[8] = system: OVCAR-3 ovarian; settings: 10 µM unless noted
[9] = system: HS 578T breast; settings: 10 µM unless noted
[10] = system: NCI/ADR-RES ovarian; settings: 10 µM unless noted
[11] = system: T-47D breast; settings: 10 µM unless noted
[12] = system: BT-549 breast; settings: 10 µM unless noted
[13] = system: MDA-MB-435 melanoma; settings: 10 µM unless noted
[14] = system: SW-620 colon; settings: 10 µM unless noted
[15] = system: MCF7 breast
[16] = system: HCC-2998 colon; settings: 10 µM unless noted
[17] = system: KM12 colon; settings: 10 µM unless noted
[18] = system: HCT-116 colon; settings: 10 µM unless noted

SMILES | growth [1] | growth [2] | growth [3] | growth [4] | growth [5] | growth [6] | growth [7] | growth [8] | growth [9] | growth [10] | growth [11] | growth [12] | growth [13] | growth [14] | growth ([15]; 10 µM unless noted) | growth [16] | growth [17] | growth [18] | growth ([15]; 10 µM) | growth ([15]; 100 µM)
C/C(=C\c1ccccc1)c1ccccn1 | 99.4% (inactive) | 114% (inactive) | 116% (inactive) | 118% (inactive) | 106% (inactive) | 106% (inactive) | 109% (inactive) | 106% (inactive) | 123% (inactive) | 110% (inactive) | 94.7% (inactive) | 110% (inactive) | 118% (inactive) | 105% (inactive) | 68.4% (inactive) | 117% (inactive) | 95.5% (inactive) |  |  | 
CC1CCC2(OC1)OC1CC3C4CC=C5CC(O)CCC5(C)C4CCC3(C)C1C2C (stereo unspecified) | 29.7% (inactive) | 71.4% (inactive) | 102% (inactive) | 114% (inactive) | 95.7% (inactive) | 114% (inactive) | 67.5% (inactive) | 105% (inactive) | 86.8% (inactive) | 114% (inactive) | 106% (inactive) | 130% (inactive) |  | 106% (inactive) | 105% (inactive) | 112% (inactive) | 104% (inactive) |  |  | 
NN1CCOC(c2ccccc2)C1 (stereo unspecified) | 29.8% (inactive) | 97.8% (inactive) | 103% (inactive) | 97.1% (inactive) | 119% (inactive) | 106% (inactive) |  | 106% (inactive) | 99.5% (inactive) | 105% (inactive) | 109% (inactive) | 102% (inactive) |  | 98% (inactive) | 91.8% (inactive) | 107% (inactive) | 101% (inactive) | 91.2% (inactive) |  | 
Oc1ccc(Cc2ccccc2Cl)c(O)c1 | 95.7% (inactive) | 87.5% (inactive) | 104% (inactive) | 97.3% (inactive) | 93.6% (inactive) | 104% (inactive) | 94.7% (inactive) |  | 94.4% (inactive) | 91.5% (inactive) | 83.9% (inactive) | 99.2% (inactive) |  | 97.1% (inactive) | 119% (inactive) | 91.3% (inactive) |  |  |  | 
O=C(O)CCCl | 83.7% (inactive) | 101% (inactive) | 104% (inactive) | 99.1% (inactive) | 98.8% (inactive) | 118% (inactive) | 107% (inactive) | 115% (inactive) | 96.4% (inactive) | 108% (inactive) | 110% (inactive) | 113% (inactive) | 109% (inactive) | 105% (inactive) | 97.5% (inactive) | 104% (inactive) | 106% (inactive) | 94.8% (inactive) |  | 
NC(Cc1ccccc1)C(=O)NC(Cc1ccccc1)C(=O)O (stereo not drawn) (H-Phe-Phe-OH; configuration not given here) | 97.4% (inactive) and 102% (inactive) | 112% (inactive) and 101% (inactive) | 101% (inactive) and 99.7% (inactive) | 99% (inactive) and 95.1% (inactive) | 102% (inactive) and 100% (inactive) | 97.6% (inactive) and 110% (inactive) |  | 108% (inactive) and 111% (inactive) | 98.3% (inactive) and 112% (inactive) | 105% (inactive) and 107% (inactive) | 89.3% (inactive) and 91.7% (inactive) | 108% (inactive) and 106% (inactive) | 109% (inactive) and 99.7% (inactive) | 102% (inactive) and 108% (inactive) | 98.9% (inactive) and 94.3% (inactive) | 112% (inactive) | 105% (inactive) and 107% (inactive) |  |  | 
CCOC(=O)c1c(C)cc(=O)oc1C | 92% (inactive) | 97.9% (inactive) | 111% (inactive) | 101% (inactive) | 108% (inactive) | 103% (inactive) | 99.2% (inactive) | 121% (inactive) | 118% (inactive) | 104% (inactive) | 102% (inactive) | 97.3% (inactive) |  | 110% (inactive) | 97.1% (inactive) | 103% (inactive) | 110% (inactive) |  |  | 
OCC1OC(O)C(O)C(O)C1O (stereo unspecified) | 106% (inactive) | 110% (inactive) | 108% (inactive) | 106% (inactive) | 103% (inactive) | 109% (inactive) | 126% (inactive) | 120% (inactive) | 116% (inactive) | 101% (inactive) | 102% (inactive) | 110% (inactive) | 113% (inactive) | 96.9% (inactive) | 82.6% (inactive) | 94% (inactive) | 128% (inactive) |  |  | 
Cc1ccc(S(=O)(=O)c2ccccc2)cc1 | 34.7% (inactive) | 49% (inactive) | 55.1% (inactive) | 80.1% (inactive) | 71.1% (inactive) | 29.5% (inactive) | 45.4% (inactive) | -38.9% (active) | 35.2% (inactive) | 21.1% (inactive) | 49.7% (inactive) | 36.6% (inactive) | -49.8% (active) | 11.6% (inactive) | 20.9% (inactive) | 51.6% (inactive) | 25.5% (inactive) | 18.8% (inactive) |  | 
c1ccc(CNCCNCc2ccccc2)cc1 | 95.3% (inactive) | 101% (inactive) | 124% (inactive) | 102% (inactive) | 103% (inactive) | 107% (inactive) | 120% (inactive) | 121% (inactive) | 114% (inactive) | 112% (inactive) | 103% (inactive) | 107% (inactive) | 106% (inactive) | 107% (inactive) | 93.4% (inactive) | 116% (inactive) | 120% (inactive) | 103% (inactive) |  | 
ClCCOCCOc1ccc(C2CCCCC2)cc1 | 98.5% (inactive) | 110% (inactive) | 97.1% (inactive) | 95.4% (inactive) | 97.7% (inactive) | 102% (inactive) |  | 103% (inactive) | 101% (inactive) | 115% (inactive) | 96.7% (inactive) | 95% (inactive) | 99.5% (inactive) | 110% (inactive) | 102% (inactive) | 106% (inactive) | 110% (inactive) | 99.5% (inactive) |  | 
CC1CCC2(C(=O)O)CCC3(C)C(=CCC4C5(C)CCC(O)C(C)(C)C5CCC43C)C2C1C (stereo unspecified) | 39.3% (inactive) and 46.8% (inactive) | 48.5% (inactive) and 83.4% (inactive) | 93.3% (inactive) | -8.77% (active) and 87.9% (inactive) | 59.3% (inactive) and 84.2% (inactive) | 91.6% (inactive) and 104% (inactive) |  | 56% (inactive) and 101% (inactive) | -49% (active) and 63.1% (inactive) | 16.5% (inactive) and 97.3% (inactive) | 49% (inactive) and 77.2% (inactive) | 263% (inactive) and 102% (inactive) |  | 15.2% (inactive) and 98.2% (inactive) |  | -29% (active) and 91.4% (inactive) | 59.6% (inactive) and 85.7% (inactive) |  | 84.3% (inactive) and 93.3% (inactive) | -56.5% (active) and -70% (active)
Cc1ccc(=O)[nH]n1 | 98.9% (inactive) and 93% (inactive) | 108% (inactive) | 100% (inactive) and 102% (inactive) | 115% (inactive) and 98.4% (inactive) | 112% (inactive) and 122% (inactive) | 111% (inactive) and 112% (inactive) | 106% (inactive) | 106% (inactive) and 107% (inactive) | 105% (inactive) and 93.7% (inactive) | 103% (inactive) | 109% (inactive) and 95.4% (inactive) | 112% (inactive) and 113% (inactive) | 113% (inactive) | 102% (inactive) and 103% (inactive) | 101% (inactive) and 96.2% (inactive) | 98.2% (inactive) and 107% (inactive) | 103% (inactive) and 101% (inactive) |  |  | 
